Assay outcomes deposited in PubChem by National Center for Advancing Translational Sciences (NCATS).
In the library only some 1.4% were active in any assay of this set; here they are far more common.
Giardia FBPA inh: blocks Giardia fructose-bisphosphate aldolase activity. actives 0.71% (n = 290,000). AID 2451. Potency, µM (titrated, usually from 59.6 µM), usual class: inhibitors. purified Giardia FBPA. A8B2U2; further: nearly all actives have a fitted effect of over 55% in size
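Giardia FBPA (40 nM reagent) was preincubated 10 min at RT with compound (up to 57.5 uM final), then substrate plus GAPDH/TPI/NAD/arsenate coupling system with diaphorase/resazurin was added; resorufin fluorescence (525/598 nm) was read after 20 min.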
Tb PYK inh: blocks Trypanosoma brucei pyruvate kinase; Q57TT1; TbPYK enzyme, Kinase-Glo Plus ATP luminescence, 45 min; Potency, µM (highest dose often 76.8 µM), usual class: inhibitors; actives 0.12% (n = 410,000); AID 624173; further: nearly all actives have a fitted effect of over 50% in size
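Enzyme and substrate buffer are dispensed first and compound is pin-transferred. ADP at 130 uM final then starts the reaction, which runs 45 min at room temperature. Detection reagent is added for 10 min before luminescence is imaged.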
LmPK inhibitor: LmPK (Leishmania mexicana) enzyme inhibition. actives 0.37% (n = 290,000). Q27686. purified LmPK, Kinase-Glo ATP luminescence, 1 h. Potency, µM (doses to about 57.5 µM), most hits filed as inhibitors
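In 50 mM imidazole pH 7.2 with 7 mM MgCl2, LmPK (0.1 nM) turned over PEP (0.5 mM) and ADP (0.1 mM) for 1 h at room temperature. Luciferase read-out of ATP.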
AmpC no deterg: inhibitors of E. coli AmpC beta-lactamase without detergent | P00811 | actives 0.52% (n = 330,000) | Potency, µM (titrated, usually from 57.1 µM), usual class: inhibitors | AID 485341 | AmpC nitrocefin hydrolysis, absorbance 480 nm, 0.0001% Triton; further: nearly all actives have a fitted effect of over 20% in size
Target sequence (P00811 whole entry, looked up): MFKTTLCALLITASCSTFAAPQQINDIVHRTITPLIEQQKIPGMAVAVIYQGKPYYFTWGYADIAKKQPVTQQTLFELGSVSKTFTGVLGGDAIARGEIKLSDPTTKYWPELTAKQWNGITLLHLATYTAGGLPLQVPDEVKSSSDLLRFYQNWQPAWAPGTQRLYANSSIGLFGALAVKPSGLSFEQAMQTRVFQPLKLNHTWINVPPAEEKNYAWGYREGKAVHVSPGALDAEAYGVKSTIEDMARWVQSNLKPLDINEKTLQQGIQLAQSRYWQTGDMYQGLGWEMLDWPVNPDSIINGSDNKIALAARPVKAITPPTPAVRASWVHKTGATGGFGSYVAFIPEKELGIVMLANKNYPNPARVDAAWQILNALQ
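AmpC (5.3 nM in the dispensed reagent) in 20 mM phosphate pH 7.0 with 0.01% (detergent screen) or 0.0001% Triton X-100 was preincubated with compounds for 15 min at room temperature. Nitrocefin was then added from an 800 uM solution, and hydrolysis was followed at 480 nm.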
AmpC detergent: inhibitors of E. coli AmpC beta-lactamase with detergent | P00811 | AmpC hydrolysis of nitrocefin, absorbance 480 nm, 0.01% Triton | Potency, µM (series often up to 114 µM), actives largely listed as inhibitors | actives 0.041% (n = 370,000); further: nearly all actives have a fitted effect of over 25% in size
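20 mM phosphate pH 7.0 + 0.01% (detergent screen) or 0.0001% Triton X-100; 5.3 nM AmpC reagent; cpd preinc 15 min RT; nitrocefin (800 uM stock) to start; A480 q20 s × 4 min; Activity was normalised to no-enzyme and no-compound control wells.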
RE007 growth inh: less growth of the S. pombe RE007 Vpr strain; S. pombe RE007 Vpr strain, BacTiter-Glo ATP luminescence, 24 h; Potency, µM (doses to about 92.2 µM), usual class: inhibitors; actives 0.21% (n = 360,000); AID 651644; active means well fitted falling curve with a large enough effect; inconclusive means small, poorly fitted or top-dose-only effect; inactive means no such curve, though single readings can be large or run the other way; further: nearly all actives have a fitted effect of over 50% in size
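Fission yeast strain RE007, carrying one chromosomally integrated HIV-1 vpr copy, was seeded at OD 0.01 in PMG+AL medium with 23 nL pinned compound. After 24 h at 30 °C and 99% humidity, viability was read by BacTiter-Glo luminescence.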
A number is an active result; - = inactive; ? = inconclusive; . = not tested or not shown; [ ] = dose if it differs, or a comment. Unless noted, the call rests on the fitted dose curve; in most records, active means well fitted curve in the direction sought with a large enough effect; inconclusive means small, poorly fitted or top-dose-only effect, or another doubt; inactive means no such curve, though single readings can be large; an effect the other way counts as inactive or inconclusive.

SMILES	Giardia FBPA inh	Tb PYK inh	LmPK inhibitor	AmpC no deterg	AmpC detergent	RE007 growth inh
COc1ccc(NC(=S)NC(NC(=O)c2cccc(C)c2)C(Cl)(Cl)Cl)c([N+](=O)[O-])c1 (stereo not drawn)	-	-	-	3.98µM	-	-
CCC(C)Sc1cc(C(F)(F)F)c(C(=O)Nc2ccc(Cl)cc2)cn1 (stereo not drawn)	-	-	-	10µM	-	-
CC(=O)c1sc(NC(=O)c2ccccc2F)nc1C	-	-	14µM	-	?	-
COCCCNC(=O)C(=O)NCCCOC(C)C	-	-	-	0.28µM	-	-
C/C(CCc1ccccc1)=N\NC(=S)NCCc1ccccc1	-	-	-	-	-	-
Cc1ccc(CCNC(=O)c2ccc(CSCc3ccccc3C)o2)cc1	.	-	.	.	-	.
c1ccc(-c2nnc(-c3ccccn3)s2)nc1	-	?	13µM	-	-	-
O=S(=O)(Nc1cc(Sc2cccc3cccnc23)c(O)c2ccccc12)c1ccc(F)cc1	1.12µM	?	-	-	-	?
S=C(SSC(=S)N1CCOCC1)N1CCOCC1	.	3.2µM	.	.	.	-[18.4 µM]
COc1cc2c(cc1OC)-c1nnnn1C(C)(C)C2	-	-	-	-	-	-
CCNc1oc(COc2cccc(C)c2)nc1C#N	-	-	-	-	?	-
CCn1c(C(c2ccccc2)c2ccccc2)n[nH]c1=S	-	8.9µM	-	-	?	-
CN(C)c1ccc(N/C=C/C(=O)c2ccco2)cc1	?	?	7.1µM	-	-	-
CCC1CN(C(=O)N2CCC(C(=O)NCCc3ccc(OC)cc3OC)CC2)c2cc(C)ccc2O1 (stereo not drawn)	.	-	.	.	-	.
CC1=C(C(=O)Nc2ccc(Cl)cc2)C(c2ccc(C(F)(F)F)cc2)n2nnnc2N1 (stereo not drawn)	.	-	.	.	-	.
Cc1ccc(NC(=O)c2cccc(NC(=O)/C=C/c3ccco3)c2)cc1C	-	-	-	-	?	?
O=C1c2ccccc2CN2C(=O)c3ccccc3CN12	.	-	-	-	-	-
Cc1ccc(-c2n[nH]c(=S)n2/N=C/c2cccn2C)cc1	.	5µM	7.9µM	-	-	-
O=C(O)c1cc(-c2ccc(-c3ccc(F)cc3)o2)nc2ccccc12	20µM	?	-	-	-	-
O=C(Nc1ccccn1)c1ccc2c(c1)OCO2	-	-	14µM	-[11.4 µM]	-	-
O=C(Cc1ccc(-n2c(=O)c3sccc3n(CC(=O)Nc3ccccc3)c2=O)cc1)NCc1ccco1	-	-	-	-	-	-
COc1ccc(OC)c(C2CC(=O)N3CN(c4ccccc4F)CSC3=C2C#N)c1 (stereo not drawn)	?	?	-	-	-	-
CCN(C(=O)C1CCCN(c2ncnc3c2nc2n3CCCCC2)C1)c1cccc(C)c1 (stereo not drawn)	.	-	.	.	-	.
O=C(Nc1ccccn1)c1cc2ccccc2o1	-	?	10µM	-	?	?
CCC(C)(C)OC(=O)N[C@@H](Cc1c[nH]c2ccccc12)C(=O)N[C@@H](CCSC)C(=O)N[C@@H](CC(=O)O)C(=O)N[C@@H](Cc1ccccc1)C(N)=O	.	-	.	.	.	.
SMILES	Giardia FBPA inh	Tb PYK inh	LmPK inhibitor	AmpC no deterg	AmpC detergent	RE007 growth inh
c1ccc2c(C3=NNC(=NC4CC4)SC3)c[nH]c2c1	-	-	-	-	-	-
CC(C)=CCC/C(C)=C\CC/C(C)=C\CC/C(C)=C\CC1=C(C)C(=O)c2ccccc2C1=O	.	-	.	.	.	.
Cc1ccc(N/N=C/c2ccncc2)cc1	-	-	-	-	-	-
S=c1[nH]nc(Cc2ccc(Cl)cc2)n1-c1ccc2c(c1)OCCO2	-	2.82µM	?	-	-	-
Fc1ccccc1/C=C/c1ccc2ccccc2n1	-	?	13µM	-	?	?
Cc1ccc(C23CC4CC(CC(NC(=O)N5CCN(C)CC5)(C4)C2)C3)cc1	-	-	-	-	-	13µM
CCOC(=O)c1c(C)oc2c1c(C(c1ccncc1)N1CCOCC1)c(O)c1ccccc12 (stereo not drawn)	?	-	-	-	-	40µM
CCOC(=O)C1=C(C)N(c2ccccc2)C(=O)/C1=C\c1ccco1	-	-	-	-	-	-
O=C(CSc1nc(-c2ccc(F)cc2)nc2c1Cc1ccccc1O2)Nc1ccc(C(=O)O)cc1	-	-	-	-	63µM	-
